Reference: ChEMBL document CHEMBL1961873, “Compounds: GSK PKIS; Assays: Nanosyn kinase panel” (2012)

How the values were obtained:
[1] = target: T1, Serine/threonine-protein kinase Nek9 (Homo sapiens) (UniProt Q8TD19); conditions: at 1 µM;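 further: each value is a mean percent inhibition of NEK9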
T1 sequence (whole entry): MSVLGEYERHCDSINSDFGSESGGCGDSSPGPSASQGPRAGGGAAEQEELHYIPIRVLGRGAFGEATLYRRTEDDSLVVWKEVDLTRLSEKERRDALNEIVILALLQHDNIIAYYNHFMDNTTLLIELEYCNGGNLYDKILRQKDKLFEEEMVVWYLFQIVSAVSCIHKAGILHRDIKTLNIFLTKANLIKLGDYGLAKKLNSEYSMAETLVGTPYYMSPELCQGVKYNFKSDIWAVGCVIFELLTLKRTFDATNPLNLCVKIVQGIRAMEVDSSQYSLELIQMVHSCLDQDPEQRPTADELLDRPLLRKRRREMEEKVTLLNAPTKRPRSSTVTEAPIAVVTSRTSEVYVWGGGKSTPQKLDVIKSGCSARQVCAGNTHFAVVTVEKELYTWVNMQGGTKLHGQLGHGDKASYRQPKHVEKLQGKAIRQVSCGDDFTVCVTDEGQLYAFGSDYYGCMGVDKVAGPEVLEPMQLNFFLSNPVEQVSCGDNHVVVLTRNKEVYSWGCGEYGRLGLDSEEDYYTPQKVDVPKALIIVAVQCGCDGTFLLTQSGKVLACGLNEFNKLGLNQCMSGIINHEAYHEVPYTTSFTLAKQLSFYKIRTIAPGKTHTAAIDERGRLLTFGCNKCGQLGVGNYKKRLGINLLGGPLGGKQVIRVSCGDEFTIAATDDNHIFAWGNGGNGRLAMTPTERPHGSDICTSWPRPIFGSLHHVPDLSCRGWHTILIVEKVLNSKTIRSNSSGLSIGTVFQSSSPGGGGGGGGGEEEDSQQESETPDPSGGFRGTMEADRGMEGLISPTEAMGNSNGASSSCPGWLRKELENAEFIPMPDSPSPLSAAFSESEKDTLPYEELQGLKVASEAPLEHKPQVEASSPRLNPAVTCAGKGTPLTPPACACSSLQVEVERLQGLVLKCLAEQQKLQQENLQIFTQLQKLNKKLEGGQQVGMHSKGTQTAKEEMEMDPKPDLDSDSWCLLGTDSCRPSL

[2] = target: Serine/threonine-protein kinase PLK1 (Homo sapiens) (UniProt P53350); conditions: at 0.1 µM
[3] = target: Serine/threonine-protein kinase PLK1 (Homo sapiens) (UniProt P53350); conditions: at 1 µM
[4] = target: T2, Dual specificity protein kinase TTK (Homo sapiens) (UniProt P33981); conditions: at 0.1 µM
T2 sequence (whole entry): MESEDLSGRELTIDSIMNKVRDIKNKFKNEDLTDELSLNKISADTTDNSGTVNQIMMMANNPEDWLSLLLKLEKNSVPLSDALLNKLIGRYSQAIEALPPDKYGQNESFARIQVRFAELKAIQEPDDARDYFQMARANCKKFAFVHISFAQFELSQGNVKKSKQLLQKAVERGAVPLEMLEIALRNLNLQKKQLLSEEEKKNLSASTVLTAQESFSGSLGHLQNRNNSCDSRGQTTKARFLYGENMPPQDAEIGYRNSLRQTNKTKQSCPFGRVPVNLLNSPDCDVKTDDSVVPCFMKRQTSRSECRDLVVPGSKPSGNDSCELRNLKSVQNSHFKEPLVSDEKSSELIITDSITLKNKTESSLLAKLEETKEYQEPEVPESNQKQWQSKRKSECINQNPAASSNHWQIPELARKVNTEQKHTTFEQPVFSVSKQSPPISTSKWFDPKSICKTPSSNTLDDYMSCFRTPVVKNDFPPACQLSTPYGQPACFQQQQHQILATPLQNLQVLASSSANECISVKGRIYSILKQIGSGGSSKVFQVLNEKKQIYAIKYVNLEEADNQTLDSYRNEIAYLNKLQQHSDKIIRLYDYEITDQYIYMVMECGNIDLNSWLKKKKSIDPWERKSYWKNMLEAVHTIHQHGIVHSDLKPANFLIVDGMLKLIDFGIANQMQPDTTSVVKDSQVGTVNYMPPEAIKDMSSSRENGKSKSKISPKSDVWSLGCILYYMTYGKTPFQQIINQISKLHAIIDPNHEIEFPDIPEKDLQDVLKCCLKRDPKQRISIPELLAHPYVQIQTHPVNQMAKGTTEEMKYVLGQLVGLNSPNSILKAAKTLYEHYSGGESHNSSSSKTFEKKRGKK

[5] = test system: T3, Receptor-type tyrosine-protein kinase FLT3 (Homo sapiens), P36888 [D835Y]; conditions: at 1 µM
T3 sequence (whole entry): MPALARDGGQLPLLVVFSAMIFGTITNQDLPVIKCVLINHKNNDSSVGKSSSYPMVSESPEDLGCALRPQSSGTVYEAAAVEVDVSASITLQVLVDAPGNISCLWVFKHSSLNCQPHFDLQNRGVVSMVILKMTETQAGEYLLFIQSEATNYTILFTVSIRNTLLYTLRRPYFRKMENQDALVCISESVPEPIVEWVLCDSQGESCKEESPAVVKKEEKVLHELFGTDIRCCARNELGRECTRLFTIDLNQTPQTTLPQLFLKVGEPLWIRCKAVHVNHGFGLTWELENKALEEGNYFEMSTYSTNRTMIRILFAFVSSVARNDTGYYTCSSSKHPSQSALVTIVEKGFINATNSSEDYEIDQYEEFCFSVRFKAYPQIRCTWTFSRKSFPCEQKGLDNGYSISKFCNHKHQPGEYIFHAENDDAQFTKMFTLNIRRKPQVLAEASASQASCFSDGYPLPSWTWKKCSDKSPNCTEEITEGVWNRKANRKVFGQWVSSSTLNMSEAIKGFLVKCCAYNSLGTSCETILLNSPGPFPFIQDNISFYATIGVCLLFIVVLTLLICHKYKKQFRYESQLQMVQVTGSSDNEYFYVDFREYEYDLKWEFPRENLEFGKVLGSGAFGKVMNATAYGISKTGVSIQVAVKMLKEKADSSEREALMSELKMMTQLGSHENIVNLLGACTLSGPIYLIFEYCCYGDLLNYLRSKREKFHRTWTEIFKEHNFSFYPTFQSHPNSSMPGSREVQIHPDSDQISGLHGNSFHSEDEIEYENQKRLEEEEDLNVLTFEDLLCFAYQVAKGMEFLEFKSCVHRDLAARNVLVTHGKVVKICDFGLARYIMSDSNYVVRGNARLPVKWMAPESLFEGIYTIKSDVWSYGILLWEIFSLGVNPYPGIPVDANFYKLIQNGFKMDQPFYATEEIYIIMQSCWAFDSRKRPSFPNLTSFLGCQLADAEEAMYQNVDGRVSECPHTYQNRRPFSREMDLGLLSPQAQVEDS

[6] = target: Vascular endothelial growth factor receptor 3 (Homo sapiens) (UniProt P35916); conditions: at 0.1 µM
[7] = target: Vascular endothelial growth factor receptor 3 (Homo sapiens) (UniProt P35916); conditions: at 1 µM
[8] = target: Macrophage colony-stimulating factor 1 receptor (Homo sapiens) (UniProt P07333); conditions: at 0.1 µM
[9] = target: Macrophage colony-stimulating factor 1 receptor (Homo sapiens) (UniProt P07333); conditions: at 1 µM
[10] = target: Tyrosine-protein kinase Fyn (Homo sapiens) (UniProt P06241); conditions: at 0.1 µM
[11] = target: Tyrosine-protein kinase Fyn (Homo sapiens) (UniProt P06241); conditions: at 1 µM
[12] = target: Tyrosine-protein kinase HCK (Homo sapiens) (UniProt P08631); conditions: at 0.1 µM
[13] = target: Tyrosine-protein kinase HCK (Homo sapiens) (UniProt P08631); conditions: at 1 µM
[14] = target: Insulin-like growth factor 1 receptor (Homo sapiens) (UniProt P08069); conditions: at 0.1 µM
[15] = target: Insulin-like growth factor 1 receptor (Homo sapiens) (UniProt P08069); conditions: at 1 µM
[16] = target: Insulin receptor (Homo sapiens) (UniProt P06213); conditions: at 0.1 µM
[17] = target: Insulin receptor (Homo sapiens) (UniProt P06213); conditions: at 1 µM
[18] = target: Insulin receptor-related protein (Homo sapiens) (UniProt P14616); conditions: at 0.1 µM
[19] = target: Insulin receptor-related protein (Homo sapiens) (UniProt P14616); conditions: at 1 µM
[20] = target: T4, Tyrosine-protein kinase ITK/TSK (Homo sapiens) (UniProt Q08881); conditions: at 0.1 µM;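 further: mean percent inhibition of ITK from the GSK PKIS screen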
T4 sequence (whole entry): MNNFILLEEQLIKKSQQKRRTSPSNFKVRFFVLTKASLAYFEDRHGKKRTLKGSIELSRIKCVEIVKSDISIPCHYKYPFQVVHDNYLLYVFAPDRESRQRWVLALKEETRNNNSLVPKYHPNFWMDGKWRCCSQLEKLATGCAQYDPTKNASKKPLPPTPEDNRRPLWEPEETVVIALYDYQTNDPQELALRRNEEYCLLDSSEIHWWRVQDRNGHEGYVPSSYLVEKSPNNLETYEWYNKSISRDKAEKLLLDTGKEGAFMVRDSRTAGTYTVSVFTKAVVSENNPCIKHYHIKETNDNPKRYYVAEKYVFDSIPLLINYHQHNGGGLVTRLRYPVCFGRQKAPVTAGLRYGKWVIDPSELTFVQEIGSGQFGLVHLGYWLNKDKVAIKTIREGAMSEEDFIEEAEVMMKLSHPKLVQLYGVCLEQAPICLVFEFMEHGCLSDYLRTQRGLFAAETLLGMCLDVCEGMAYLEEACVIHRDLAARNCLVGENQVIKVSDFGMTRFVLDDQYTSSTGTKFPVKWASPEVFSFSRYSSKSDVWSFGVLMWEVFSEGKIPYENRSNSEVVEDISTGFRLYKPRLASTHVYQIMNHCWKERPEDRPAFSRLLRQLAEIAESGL

Chain of Macrophage colony-stimulating factor 1 receptor (Homo sapiens) (P07333 whole entry): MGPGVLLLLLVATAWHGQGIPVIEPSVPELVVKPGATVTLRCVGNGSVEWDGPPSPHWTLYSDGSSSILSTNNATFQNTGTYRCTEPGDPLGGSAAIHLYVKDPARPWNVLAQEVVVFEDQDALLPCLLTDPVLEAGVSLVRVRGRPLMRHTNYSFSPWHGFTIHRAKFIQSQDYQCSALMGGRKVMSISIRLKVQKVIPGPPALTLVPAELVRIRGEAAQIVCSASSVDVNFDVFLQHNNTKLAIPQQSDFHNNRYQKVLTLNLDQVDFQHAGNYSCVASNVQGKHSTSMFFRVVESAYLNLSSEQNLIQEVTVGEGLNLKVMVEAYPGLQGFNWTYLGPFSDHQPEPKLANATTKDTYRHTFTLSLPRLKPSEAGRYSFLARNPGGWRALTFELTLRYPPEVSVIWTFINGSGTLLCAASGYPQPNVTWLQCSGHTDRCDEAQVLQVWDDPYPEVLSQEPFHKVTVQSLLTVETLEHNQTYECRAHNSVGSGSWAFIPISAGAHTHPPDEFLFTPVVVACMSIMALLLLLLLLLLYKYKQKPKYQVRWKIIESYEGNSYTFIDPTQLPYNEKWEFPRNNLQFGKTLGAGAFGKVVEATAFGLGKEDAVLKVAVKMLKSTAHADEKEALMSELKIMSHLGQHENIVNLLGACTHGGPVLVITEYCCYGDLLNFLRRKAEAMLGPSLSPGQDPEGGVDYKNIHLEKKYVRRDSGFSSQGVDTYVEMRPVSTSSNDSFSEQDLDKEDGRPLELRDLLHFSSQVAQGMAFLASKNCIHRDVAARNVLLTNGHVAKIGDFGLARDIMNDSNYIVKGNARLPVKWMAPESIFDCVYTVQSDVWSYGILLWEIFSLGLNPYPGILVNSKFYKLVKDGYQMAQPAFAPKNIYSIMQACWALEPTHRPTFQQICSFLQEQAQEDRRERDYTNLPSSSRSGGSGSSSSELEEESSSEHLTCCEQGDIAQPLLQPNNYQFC
Chain of Insulin receptor-related protein (Homo sapiens) (P14616 27-742 limits assumed): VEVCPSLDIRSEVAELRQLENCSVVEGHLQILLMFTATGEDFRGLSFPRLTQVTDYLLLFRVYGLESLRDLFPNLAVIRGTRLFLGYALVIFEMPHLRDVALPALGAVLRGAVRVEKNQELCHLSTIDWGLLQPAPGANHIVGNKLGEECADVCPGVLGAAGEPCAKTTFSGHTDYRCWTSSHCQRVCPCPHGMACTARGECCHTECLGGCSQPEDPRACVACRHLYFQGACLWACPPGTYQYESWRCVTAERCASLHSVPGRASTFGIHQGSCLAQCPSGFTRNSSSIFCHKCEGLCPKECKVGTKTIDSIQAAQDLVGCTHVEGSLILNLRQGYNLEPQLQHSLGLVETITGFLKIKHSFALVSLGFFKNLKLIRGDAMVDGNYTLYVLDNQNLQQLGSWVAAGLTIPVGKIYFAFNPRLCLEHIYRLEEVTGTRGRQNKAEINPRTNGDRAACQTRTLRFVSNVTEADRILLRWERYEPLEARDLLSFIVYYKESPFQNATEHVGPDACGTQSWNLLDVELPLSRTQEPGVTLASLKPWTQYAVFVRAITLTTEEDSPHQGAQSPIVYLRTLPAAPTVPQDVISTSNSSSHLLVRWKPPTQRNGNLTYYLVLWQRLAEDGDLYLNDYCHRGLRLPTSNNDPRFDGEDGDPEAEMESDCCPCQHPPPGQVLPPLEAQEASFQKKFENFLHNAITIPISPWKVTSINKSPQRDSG
Chain of Insulin receptor-related protein (Homo sapiens) (P14616 747-1297 limits assumed): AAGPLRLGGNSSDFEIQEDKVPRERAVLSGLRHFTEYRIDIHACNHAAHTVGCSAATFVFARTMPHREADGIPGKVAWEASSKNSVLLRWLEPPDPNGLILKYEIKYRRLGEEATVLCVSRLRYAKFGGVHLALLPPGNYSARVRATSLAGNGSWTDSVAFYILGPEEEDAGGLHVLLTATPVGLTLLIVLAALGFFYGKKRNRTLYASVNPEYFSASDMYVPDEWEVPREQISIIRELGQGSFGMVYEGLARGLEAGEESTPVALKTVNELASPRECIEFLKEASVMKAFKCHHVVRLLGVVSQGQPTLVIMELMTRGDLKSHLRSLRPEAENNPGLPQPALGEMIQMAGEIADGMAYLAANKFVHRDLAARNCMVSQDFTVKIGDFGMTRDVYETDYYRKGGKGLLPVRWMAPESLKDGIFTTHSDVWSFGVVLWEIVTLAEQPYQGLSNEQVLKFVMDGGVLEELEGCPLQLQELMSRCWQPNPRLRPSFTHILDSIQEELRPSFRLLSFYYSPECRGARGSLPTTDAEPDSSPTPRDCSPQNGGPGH
Chain of Insulin-like growth factor 1 receptor (Homo sapiens) (P08069 31-736 limits assumed): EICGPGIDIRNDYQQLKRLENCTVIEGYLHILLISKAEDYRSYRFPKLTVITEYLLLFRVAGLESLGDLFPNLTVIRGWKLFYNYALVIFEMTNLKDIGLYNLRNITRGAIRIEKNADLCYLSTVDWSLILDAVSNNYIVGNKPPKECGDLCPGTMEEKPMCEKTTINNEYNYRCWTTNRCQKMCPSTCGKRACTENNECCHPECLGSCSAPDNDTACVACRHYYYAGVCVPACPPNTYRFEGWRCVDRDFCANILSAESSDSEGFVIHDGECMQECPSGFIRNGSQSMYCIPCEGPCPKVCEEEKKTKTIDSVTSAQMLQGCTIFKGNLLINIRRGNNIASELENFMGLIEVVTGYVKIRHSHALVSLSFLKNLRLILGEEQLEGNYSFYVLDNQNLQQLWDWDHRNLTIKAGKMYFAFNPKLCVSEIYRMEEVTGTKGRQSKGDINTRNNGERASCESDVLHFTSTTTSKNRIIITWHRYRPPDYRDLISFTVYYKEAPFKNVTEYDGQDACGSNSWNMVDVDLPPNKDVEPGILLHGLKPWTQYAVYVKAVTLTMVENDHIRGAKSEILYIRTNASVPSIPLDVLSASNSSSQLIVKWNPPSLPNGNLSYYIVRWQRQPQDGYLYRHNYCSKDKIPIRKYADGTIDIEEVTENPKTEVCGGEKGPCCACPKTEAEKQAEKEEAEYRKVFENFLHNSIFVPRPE
Chain of Insulin-like growth factor 1 receptor (Homo sapiens) (P08069 741-1367 limits assumed): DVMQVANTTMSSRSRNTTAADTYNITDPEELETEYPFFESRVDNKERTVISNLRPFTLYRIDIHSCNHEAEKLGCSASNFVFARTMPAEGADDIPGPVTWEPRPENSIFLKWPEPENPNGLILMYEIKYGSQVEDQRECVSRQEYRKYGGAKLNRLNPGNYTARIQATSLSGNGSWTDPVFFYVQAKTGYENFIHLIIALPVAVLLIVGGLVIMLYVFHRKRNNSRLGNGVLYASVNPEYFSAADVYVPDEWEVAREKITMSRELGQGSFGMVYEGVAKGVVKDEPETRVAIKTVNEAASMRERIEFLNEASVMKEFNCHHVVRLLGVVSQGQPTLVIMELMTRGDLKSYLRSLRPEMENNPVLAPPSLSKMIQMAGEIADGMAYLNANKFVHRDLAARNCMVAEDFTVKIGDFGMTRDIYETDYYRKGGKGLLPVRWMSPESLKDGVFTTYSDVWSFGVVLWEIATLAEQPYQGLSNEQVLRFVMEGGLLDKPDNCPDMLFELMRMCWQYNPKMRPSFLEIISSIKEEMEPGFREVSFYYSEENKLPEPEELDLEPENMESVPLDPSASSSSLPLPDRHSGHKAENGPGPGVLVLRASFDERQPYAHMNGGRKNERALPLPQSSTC
Chain of Vascular endothelial growth factor receptor 3 (Homo sapiens) (P35916 whole entry): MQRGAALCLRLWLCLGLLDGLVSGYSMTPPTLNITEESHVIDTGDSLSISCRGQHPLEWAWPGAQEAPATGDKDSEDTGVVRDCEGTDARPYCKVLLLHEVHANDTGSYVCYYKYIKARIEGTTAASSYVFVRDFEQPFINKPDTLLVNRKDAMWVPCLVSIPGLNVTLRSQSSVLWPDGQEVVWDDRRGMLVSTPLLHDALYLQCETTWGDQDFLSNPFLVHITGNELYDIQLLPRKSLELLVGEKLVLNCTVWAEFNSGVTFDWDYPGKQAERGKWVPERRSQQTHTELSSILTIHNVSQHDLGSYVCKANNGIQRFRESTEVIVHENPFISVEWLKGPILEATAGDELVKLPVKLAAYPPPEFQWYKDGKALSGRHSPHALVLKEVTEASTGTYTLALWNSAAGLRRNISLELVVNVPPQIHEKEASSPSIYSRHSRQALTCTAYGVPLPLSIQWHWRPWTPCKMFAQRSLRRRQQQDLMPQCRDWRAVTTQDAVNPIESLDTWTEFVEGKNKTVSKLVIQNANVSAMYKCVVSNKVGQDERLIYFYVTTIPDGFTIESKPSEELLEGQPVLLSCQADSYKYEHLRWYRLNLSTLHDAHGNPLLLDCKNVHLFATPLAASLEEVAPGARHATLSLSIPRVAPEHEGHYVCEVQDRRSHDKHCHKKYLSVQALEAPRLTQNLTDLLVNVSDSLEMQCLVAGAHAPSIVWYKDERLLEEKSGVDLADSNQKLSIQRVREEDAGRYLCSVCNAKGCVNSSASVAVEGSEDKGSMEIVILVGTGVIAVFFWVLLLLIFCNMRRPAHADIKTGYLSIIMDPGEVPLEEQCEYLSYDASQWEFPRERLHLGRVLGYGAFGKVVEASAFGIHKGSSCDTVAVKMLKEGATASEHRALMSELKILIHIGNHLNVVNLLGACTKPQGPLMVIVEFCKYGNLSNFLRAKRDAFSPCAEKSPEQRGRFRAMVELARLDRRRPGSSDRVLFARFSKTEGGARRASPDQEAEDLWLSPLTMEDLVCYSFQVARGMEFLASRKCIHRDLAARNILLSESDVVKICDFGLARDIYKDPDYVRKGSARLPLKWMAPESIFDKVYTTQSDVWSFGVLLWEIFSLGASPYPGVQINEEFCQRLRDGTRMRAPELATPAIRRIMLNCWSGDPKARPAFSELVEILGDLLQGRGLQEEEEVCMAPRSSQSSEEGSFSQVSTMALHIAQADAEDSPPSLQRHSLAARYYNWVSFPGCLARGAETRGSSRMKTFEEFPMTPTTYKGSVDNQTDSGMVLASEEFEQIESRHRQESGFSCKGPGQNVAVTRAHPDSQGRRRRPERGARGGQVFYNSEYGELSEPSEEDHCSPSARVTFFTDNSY

| SMILES | inhibition [1] | inhibition [2] | inhibition [3] | inhibition [4] | inhibition [5] | inhibition [6] | inhibition [7] | inhibition [8] | inhibition [9] | inhibition [10] | inhibition [11] | inhibition [12] | inhibition [13] | inhibition [14] | inhibition [15] | inhibition [16] | inhibition [17] | inhibition [18] | inhibition [19] | inhibition [20] |
| --- | --- | --- | --- | --- | --- | --- | --- | --- | --- | --- | --- | --- | --- | --- | --- | --- | --- | --- | --- | --- |
| CC1(C)CC(n2cnc(-c3ccc(F)cc3)c2-c2ccnc(N)n2)CC(C)(C)N1 | 2.47% | 2.09% | 0.76% | -0.55% | 0.24% | 3.06% | 2.77% | 1.31% | 0.54% | 1.49% | 2.65% | 2.18% | 3.22% | 1.3% | 3.3% | 4.97% | 4.07% | -0.08% | -1.13% | 0.29% |
| CCn1c(-c2nonc2N)nc2cncc(C(=O)NCCNC)c21 | 11.9% | 6.23% | 5.87% | 9.43% | 3.12% | 1.03% | 3.05% | -0.11% | 3.41% | 2.35% | 2% | 4.96% | 6.37% | 1.12% | 5.76% | 5.87% | 15.3% | 3.26% | 5.53% | -0.27% |
| O=C(O[C@H]1CN[C@H](C#Cc2cc3ncnc(Nc4ccc5c(ccn5Cc5cc(F)ccc5F)c4)c3s2)C1)N1CCOCC1 | 12.3% | 4.51% | 10.8% | 11% | -1.27% | 4.34% | 4.77% | 2.09% | 15.5% | 4.48% | 0.77% | 4.89% | 8.93% | 2.56% | 2.8% | 6.64% | 2.68% | 1.67% | 2.01% | 1.67% |
